Experimental data: PubChem BioAssay (EPA / NIEHS)
The source holds several records for some structures; these can differ, active in one and inactive in another. The source made the active and inactive calls. The calls were made as follows: active = hit-call score of the fitted dose curve at least 0.9, where 1 is the maximum; inactive = score below 0.9.

These molecules were tested on Plasminogen Activator Inhibitor-1 (PAI1), SERPINE1 (gene 5054) (assay: BSK_BF4T_PAI1: BioMAP Diversity Plus: BF4T Assay for Plasminogen Activator Inhibitor-1 (PAI1) Biomarker Activity (AID 2284273)). Conditions: primary human bronchial epithelial cells with fibroblasts.
Experimental: BSK_BF4T is a cell-based, multiplexed-readout assay that uses bronchial epithelial cells and dermal fibroblasts, a human vascular primary cell, with measurements taken at 24 hours after chemical dosing in a microplate: 96-well plate.BSK_BF4T_PAI1 is an assay component measured in the BSK_BF4T assay. It measures PAI-1 antibody related to regulation of gene expression using ELISA technology.Data from the assay component BSK_BF4T_PAI1 was analyzed at the endpoint, BSK_BF4T_PAI1, in the positive analysis fitting direction relative to DMSO as the negative control and baseline of activity. Using a type of binding reporter, gain or loss-of-signal activity can be used to understand protein changes. To generalize the intended target to other relatable targets, this assay endpoint is annotated to the 'cytokine' intended target family, where the subfamily is 'plasmogen activator inhibitor'.
The levels of cell surface (or secreted, indicated by the prefix "s") biomarker endpoints were measured by ELISA. Overt cytotoxicity to cells in confluent adherent cultures (all systems other than the BT system) was assessed by measuring total protein levels using sulforhodamine B (SRB) staining in parallel cultures at the time of biomarker measurements, indicated as SRB endpoints. For proliferation assays for adherent cell types, individual cell types are cultured at sub-confluence and relative cell numbers quantified by SRB staining at time points optimized for each system (48 h: 3C and CASM3C systems; 72 h: BT and HDF3CGF systems; 96 h: SAg system). SRB was performed by staining cells with 0.1% SRB after fixation with 10% TCA and reading wells at 560 nm.Viability and proliferation of PBMC (T cells) was quantified by Alamar Blue reduction for the SAg and BT systems. For PBMC viability (referred to as PBMC Cytotoxicity within the assay endpoint names), cells were plated (75,000/well in a 96-well plate) and then chemical samples added for 1 h before addition of activators, SEB and TSST-1 (20 ng/mL final concentration each). Cells were incubated for 90 h. Then, Alamar Blue (20 uL/well) (Invitrogen, Cat DAL1100) was added for 6 h, and the plates were read with a fluorescence microplate reader at 546/580 nm (excitation/emission). For PBMC proliferation, cells were plated and activated as above but incubated for only 16 h prior to addition of Alamar Blue. Plates were read after 6 h.

| Structure (SMILES) | outcome | AC50 |
| --- | --- | --- |
| OCC(F)(F)OC(F)(F)C(F)(F)OC(F)(F)C(F)(F)OC(F)(F)CO | inactive | – |
| OCC(F)(F)OC(F)(F)C(F)(F)OC(F)(F)CO | inactive | – |
| O=C(O)C=CC(F)(C(F)(F)F)C(F)(F)F | inactive | – |
| FC(F)(F)C(F)(C(F)(F)F)C(F)(F)C(F)(F)CC1CO1 (stereo not given) | inactive | – |
| C=CC(=O)OCC(F)(F)C(F)F | inactive | – |
| COC(=O)C(F)(F)C(F)(F)OC(F)(C(F)(F)F)C(F)(F)OC(F)=C(F)F (stereo not given) | inactive | – |
| O=C(O)C(F)(F)C(F)(F)C(=O)O | inactive | – |
| O=S(=O)(F)C(F)(F)C(F)(F)C(F)(F)C(F)(F)C(F)(F)C(F)(F)C(F)(F)C(F)(F)F | inactive | – |
| OCC(F)(F)OC(F)(F)C(F)(F)OC(F)(F)C(F)(F)OC(F)(F)F | inactive | 25.6 µM (active) |
| NC(=O)C(F)(F)C(F)(F)F | inactive | – |
| O=C(O)C(F)(F)OC(F)(F)C(F)(F)OC(F)(F)C(=O)O | inactive | – |
| O=C(O)C(F)(OC(F)(F)C(F)(F)C(F)(F)F)C(F)(F)F (stereo not given) | inactive | – |
| O=C(O)C(F)(F)OC(F)(F)C(F)(F)OC(F)(F)F | inactive | – |
| CC(O)C(F)(F)C(F)(F)F (stereo not given) | inactive | – |
